# Assay outcomes as filed in PubChem BioAssay.
# Dicer processing = inhibitors of Dicer pre-microRNA processing, primary screen, biochemical, cat-ELCCA, chemiluminescence; Endoribonuclease Dicer (Homo sapiens), Q9UPY3; cat-ELCCA pre-miR-21 Dicer processing; hits give high values; z-score at 25 µM; 47,000 compounds, 6% hits; AID 1347074, 2019; in the data active means z-score above about 3, passing the limit was not always enough;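 further: plate controls were vehicle for no effect and no enzyme for full effect; higher signal means more uncleaved substrate so more Dicer inhibition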
# Active calls of the source: *. This excerpt belongs to a sample that is enriched for hits.
SMILES,Dicer processing
O=C(NCc1ccccc1)N1c2ccccc2Sc2ccccc21,-0.87
S=C(NNC(=S)NC1CC2C=CC1C2)Nc1ccccc1Cl (centres undefined),1.9
Cc1n[nH]c(C)c1Sc1nnnn1-c1ccccc1,-1.7
O=C1NCCCC1C(=O)NCC(O)CO (centres undefined),-1
O=c1cc(CSc2ccc(Cl)cc2)nc(N2CCN(Cc3ccc4c(c3)OCO4)CC2)[nH]1,2.8
C/C(Nc1ccc(C)cc1)=C1/CCOC1=O,-0.82
CN1CCN(C(=O)CSc2nc3c(c(C(F)(F)F)n2)CCc2ccccc2-3)CC1,0.06
Oc1ccccc1C1=NN2C(C1)c1ccccc1OC2c1ccsc1 (centres undefined),4.5
O=C(CC1(O)C(=O)N(CCc2ccccc2)c2ccc(Br)cc21)c1ccccn1 (centres undefined),1.1
CNC(=O)n1nc(C)c(Cc2csc3ccc(Cl)cc23)c1C,0.84
Cc1ccc(/C=C/c2onc(C)c2[N+](=O)[O-])o1,-1.3
N#CC1=C(SCC(=O)NC2CCCCC2)NC(=O)CC1c1ccc(F)cc1 (centres undefined),-0.22
Clc1ccccc1OCc1nc(-c2ccccc2)no1,0.77
Nc1ccc(C(=O)O)c2c(C(=O)O)cccc12,-0.03
COc1ccc(O)c(C2=NN3C(C2)c2cccc(OC)c2OC3c2cccs2)c1 (centres undefined),3.5*
O=S(=O)(Nc1nc(SCc2ccc(Cl)cc2)n[nH]1)c1ccc2c(c1)CCO2,2.7
N#C/C(=N\Nc1ccccc1Cl)S(=O)(=O)c1ccc(Cl)cc1,1.2
CSC1=N/C(=C\c2ccc(Cl)cc2)C(=O)N1Cc1ccc(Cl)cc1,0.77
CCCCC1(CO)C(=O)N(c2ccccc2)N(c2ccccc2)C1=O,6.1*
CCCOC(=O)C1=C(C)NC2=C(C(=O)CC(C)(C)C2)C1c1ccc(N(CC)CC)cc1 (centres undefined),0.92
CCCS(=O)(=O)c1c(S(=O)(=O)CCC)c2c(C)cccn2c1C(=O)OC,0.26
O=C1C(Oc2ccccc2)C(c2ccc3c(c2)OCO3)N1CCc1ccc(F)cc1 (centres undefined),1.2
O=C1CCC(=O)N1CNc1ccc(Cl)cc1,4*
CCCCOC(=O)CCc1nc2ccccc2[nH]c1=O,0.6
C=CCOC(=O)COc1ccc2c(c1)oc(=O)c1ccccc12,0.38
SMILES,Dicer processing
O=C(CC1(O)C(=O)N(CCc2ccccc2)c2ccc(Br)cc21)c1ccc2c(c1)OCO2 (centres undefined),4.1*
COC(=O)c1c(C)oc2ccc(O)cc12,1.5
COC(=O)c1cc2c(s1)-c1cc(Cl)ccc1S(=O)(=O)C2,-1.2
Cn1c(=O)c([N+](=O)[O-])c(O)c2c(=O)n(-c3ccccc3)c(=O)n(-c3ccccc3)c21,-1.4
NC(N)=NC(N)=Nc1ccc(F)cc1F,-0.23
CC(=O)c1cc2cc(Cl)cc(Cl)c2oc1=O,-0.41
O=C(CSC1=NCCS1)Nc1nccs1,4*
Cc1ccc(C(=O)CC2(O)C(=O)N(Cc3ccc(Cl)cc3)c3ccccc32)cc1 (centres undefined),2.7
Cn1c(=O)c2c(O)c(C=Nc3cc(Cl)cc(Cl)c3)c(=O)n(-c3ccccc3)c2n(C)c1=O,-0.87
O=C(Nc1cccc(C(F)(F)F)c1)c1cccc(C(F)(F)F)n1,-0.72
CCOC(=O)C1=C(Nc2ccc(OC(=O)c3ccccc3Cl)cc2)C(=O)N(C(C)(C)C)C1,-0.62
CC1(C)Cc2c(c(N3CCOCC3)nc3sc(C(=O)Nc4ccccc4)c(N)c23)CO1,2.3
CN(C)/C=C/C=C/C=C/C(=O)c1ccc(Br)cc1,4.5*
COc1ccccc1N1CCN(c2nnc(C)c3ccccc23)CC1,-0.71
NC(=O)c1c(NC(=O)COc2ccc(Cl)cc2)sc2c1CCC2,0.08
CN(Cc1ccccc1)S(=O)(=O)c1ccc(Oc2cccc(Cl)c2C#N)cc1,-0.85
Cc1ccc(S(=O)(=O)Nc2nc(-c3ccc(C)c(Cl)c3)c(C)s2)cc1,3.3*
COc1cc(C2NC(C(=O)O)CS2)ccc1OCc1ccc(Cl)cc1 (centres undefined),-0.86
CC(C)Cc1ccc(C(C)/C(N)=N/O)cc1 (centres undefined),-0.66
COc1ccc(OC)c(NC(=O)/C=C/C(=O)O)c1,0.51
CCc1ccc(CN(C(=O)c2oc3ccccc3c2C)C2CCS(=O)(=O)C2)cc1 (centres undefined),3.6*
O=C(c1cn(CC(=O)N2CCCCC2)c2ccccc12)C1CC1,1
O=C1Nc2ccccc2/C1=C/c1cccn1-c1ccc(OC(F)(F)F)cc1,0.47
Cc1ccc(Nc2nc(-c3ccc(O)c(O)c3)cs2)nc1,2.1
CCC(=O)Oc1ccc2c(=O)c(Oc3ccccc3Br)coc2c1,4.3*
SMILES,Dicer processing
Cc1ccc(C(=O)/C=C/C=C/C=C/N(C)C)cc1,4.5*
Cc1onc(-c2c(Cl)cccc2Cl)c1NC(=O)N(C)c1c2c(nn1C)CCCC2,-0.51
C/C=C/C(=O)N(CC)c1ccccc1C,3.6*
CCn1c(C)[n+](CC)c2ccc(C(=O)N(C)C)cc21,-0.42
COc1ccc(-c2cnn3c(C(F)(F)F)cc(-c4cccs4)nc23)cc1OC,-0.97
CC1CCCC(N2CCN(Cc3ccc(Cl)cc3)CC2)C1 (centres undefined),0.84
COC(=O)C1=C(C)NC2=C(C(=O)CC(c3ccc(OC)cc3)C2)C1c1ccc(OC)cc1 (centres undefined),-1.5
